Assay results published in PubChem BioAssay (NCI).
The panel holds about 79,000 compounds, 15% with a hit somewhere; the sample as a whole holds those more often. Rule as the data show it: active = growth inhibition above about 70%; inactive = the rest.

Tests used:
[1] = NCI Yeast Anticancer Drug Screen. Data for the rad50 strain (AID 155);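 also: 0% = growth of vehicle-only cultures of the same strain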; settings: S. cerevisiae rad50 strain growth inhibition; at 50.0 µM; stronger effect = higher value
Summary of the method: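 Genetically altered yeast (DNA repair pathway); compound treatment; growth inhibition vs vehicle ctrl.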

[2] = NCI Yeast Anticancer Drug Screen. Data for the mec2-1 strain (AID 157); settings: S. cerevisiae mec2-1 strain, at 50.0 µM, stronger effect = higher value
Summary of the method: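 mec2-1 yeast strain, carrying an alteration in DNA damage repair or cell cycle control, was exposed to compounds; growth inhibition was measured relative to vehicle-treated controls.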

[3] = NCI Yeast Anticancer Drug Screen. Data for the sgs1 mgt1 strain (AID 161);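 also: 0% = growth of cultures given vehicle only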; settings: S. cerevisiae sgs1 mgt1 strain, at 50.0 µM, stronger effect = higher value
Summary of the method: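 Growth of a repair-deficient yeast mutant was monitored after compound treatment and expressed as inhibition relative to vehicle-treated cultures.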

[4] = NCI Yeast Anticancer Drug Screen. Data for the cln2 rad14 strain (AID 165);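 also: 0% = growth equal to vehicle treated cultures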; settings: S. cerevisiae cln2 rad14 strain, at 50.0 µM, stronger effect = higher value
Summary of the method: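 Yeast carrying cln2 and rad14 alterations (cell cycle control and DNA damage repair) were exposed to compounds. Growth inhibition was measured against vehicle-treated controls.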

[5] = NCI Yeast Anticancer Drug Screen. Data for the bub3 strain (AID 167); settings: S. cerevisiae bub3 mutant strain, at 50.0 µM, stronger effect = higher value
Summary of the method: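 Yeast carrying a defined mutation is treated with each compound, and growth is compared with that of vehicle-exposed cells to give inhibition.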

[6] = NCI Yeast Anticancer Drug Screen. Data for the mlh1 rad18 strain (AID 175); settings: S. cerevisiae mlh1 rad18 strain growth inhibition; at 50.0 µM; stronger effect = higher value
Summary of the method: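 Growth inhibition of the yeast strain was measured after compound exposure and expressed relative to vehicle-treated controls. The strain carries defined defects in DNA damage repair.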

Measured: growth inhibition

CC1CC(C)OC2(CCCC2)O1 (stereo not drawn)
inactive: [1] 8.45% | [2] -8.05% | [3] 2.2% | [4] -12.8% | [5] 4.05% | [6] -5.3%

CC(C)(C#CCOC(=O)c1ccc([N+](=O)[O-])cc1)OC(=O)c1ccc([N+](=O)[O-])cc1
inactive: [1] 9.25% | [2] -3.7% | [3] 18.5% | [4] 32.1% | [5] 1.5% | [6] 5.35%

CCOC(=O)C/C(C)=N\NC(N)=O
inactive: [1] 38.2% | [2] 42.5% | [3] 44.8% | [4] 18.2% | [5] 26.1% | [6] 42.8%

Brc1cc(Br)cc(-c2nnc(-c3ccc4ccccc4c3)o2)c1
inactive: [1] -3.5% | [2] -20.8% | [3] -2.45% | [4] 3.25% | [5] 3% | [6] 4.55%

CCOC(=O)C(CCSC)(CCN(C)Cc1ccccc1)C(=O)OCC
inactive: [1] -23.1% | [2] -3.05% | [3] -6.9% | [4] -0.9% | [5] 8.85% | [6] -3.3%

CCOC(=O)N[n+]1ccccc1
inactive: [1] 1.65% | [2] 8.2% | [3] 4.35% | [4] -3.4% | [5] 10.8% | [6] 8.1%

O=C1CCCc2ccc([N+](=O)[O-])c(O)c21
inactive: [1] 11% | [2] 10.1% | [3] -2.55% | [4] 4.4% | [5] 9.8% | [6] 8.65%

O=C(Nc1ccsc1)c1ccccc1
inactive: [1] -10.8% | [2] -8.7% | [3] -19.3% | [4] -58.2% | [5] -27.4% | [6] -3.25%

CCN(CC)c1cc2c3c(c1)CCCN3CCC2
inactive: [1] -20.9% | [2] -27.9% | [3] -3.85% | [4] 2.55% | [5] -8.1% | [6] -0.65%

CCOC(=O)C(NNc1ccccc1)C(=O)C(F)(F)F (stereo not drawn)
inactive: [1] 10.9% | [2] 3.2% | [3] -9.3% | [4] -18.8% | [5] 1.35% | [6] 18.6%

N#CCCN(CCC#N)c1ccc(/C=C2\CC(O)(c3ccccc3)N(c3ccc(Cl)cc3)C2=O)cc1 (stereo not drawn)
inactive: [1] -15.8% | [2] 0.35% | [3] -23.7% | [4] 11.3% | [5] -6.3% | [6] -22.4%

O=C(CN1CCN(c2ccccc2)CC1)n1nnc2ccccc21
inactive: [1] -9.4% | [2] -3.9% | [3] -3.6% | [4] -13.8% | [5] -31.5% | [6] -6%

O=C(COc1cc(Cl)c(Cl)cc1Cl)Nc1ccc(N=Nc2ccccc2)cc1
inactive: [1] 2% | [2] 3.55% | [3] -12.6% | [4] -9.55% | [5] 2.75% | [6] -7.95%

CCc1cccc(C)c1NC(=O)C(=O)CC(=O)CS(=O)(=O)c1ccc(C)cc1
inactive: [1] -13.4% | [2] -15.2% | [3] -6% | [4] -0.8% | [5] -8.8% | [6] 12.5%

O=C(N/N=C/c1cccc(F)c1)c1ccncc1
inactive: [1] 8.4% | [2] 1% | [3] -2.05% | [4] -23.9% | [5] -0.35% | [6] 8.35%

CCOC(=O)CNCc1ccc(Cl)c(Cl)c1
inactive: [1] 16.1% | [2] 4.15% | [3] 28.2% | [4] -15.6% | [5] 26.9% | [6] 21.9%

CC(=O)OC1CC(=O)OC(C)(C)C2CC(=O)C3(C)C(CCC4(C)C(c5ccoc5)OC(=O)C5OC543)C12C (stereo not drawn)
inactive: [1] 20.5% | [2] -18.3% | [3] 11.1% | [4] 2.85% | [5] -6.55% | [6] 21.1%

CN1CN(C)C(c2ccncc2)=C1c1ccncc1
inactive: [1] -36% | [2] -47.5% | [3] -29.9% | [4] -0.5% | [5] -58.3% | [6] -19.5%

N#CCc1ccc(-c2ccccc2)cc1
inactive: [1] -2.75% | [2] 20.9% | [3] 3.3% | [4] -31.9% | [5] -19.6% | [6] 6.25%

COC(=O)C1(C(=O)Nc2ccccc2)N=N1
inactive: [1] 13.7% | [2] 7.55% | [3] 2.5% | [4] 3.35% | [5] -4.45% | [6] 8.15%

S=C1SCN(C2CCCCCCCCCCC2)CN1C1CCCCCCCCCCC1
inactive: [1] -52.5% | [2] -29.1% | [3] -17.9% | [4] -3.7% | [5] -20% | [6] -40.5%

CCOC(=O)C(Cl)C(C)(O)c1ccccc1 (stereo not drawn)
inactive: [1] 11.2% | [2] -3.65% | [3] 11.9% | [4] -46.7% | [5] 5.8% | [6] 17.8%

CCCCN1CCNC1=S
inactive: [1] -0.85% | [2] -13.2% | [3] 4.25% | [4] -10.6% | [5] -28.4% | [6] 9.35%

Cc1cc(C)c(C2CNCc3cc4c(cc32)CNCC4c2c(C)cc(C)cc2C)c(C)c1 (stereo not drawn)
inactive: [1] -16.3% | [2] -32.8% | [3] -46% | [4] -44.9% | [5] -62.8% | [6] -131%

CCCNC(=O)c1cccc2c1-c1ccccc1C2=O
inactive: [1] -0.55% | [2] 3.85% | [3] -2.65% | [4] -1.7% | [5] 4.65% | [6] -1.45%

O=[N+]([O-])c1ccccc1C=Nc1ccc2nc(SCc3ccccc3)sc2c1
inactive: [1] 8.15% | [2] 3.65% | [3] 3.95% | [4] 0.7% | [5] -4% | [6] -16.8%

C/C(CCN(C)C)=N\OC(=O)c1ccccc1
inactive: [1] -12.2% | [2] -25.9% | [3] -33.2% | [4] -6.65% | [5] -6.95% | [6] -26.9%

OC1OCC(COc2ccc(Cl)cc2)OC1O (stereo not drawn)
inactive: [1] -17.6% | [2] -9.05% | [3] -12.2% | [4] 1.25% | [5] -36.7% | [6] 18.9%

CC(C)CCOC(=S)S
inactive: [1] 35.2% | [2] 17.9% | [3] -22.6% | [4] -5.8% | [5] 34.2% | [6] -38.4%

O=C(/C=C/c1cc2ccccc2o1)N1CCN(c2ccccn2)CC1
inactive: [1] 28.6% | [2] 27.6% | [3] 39.2% | [4] 11.3% | [5] 17.9% | [6] 15.8%

CC(C)CCCC(C)C1CCC2C3CCC4CC(O)C5(CC4(C)C3CCC12C)SCCS5 (stereo not drawn)
inactive: [1] 41% | [2] 10.9% | [3] 15.1% | [4] 18.4% | [5] -6.35% | [6] 18.4%

COc1ccc2c(c1)C1c3ccccc3CCN1CCC2 (stereo not drawn)
inactive: [1] 20.8% | [2] 20.9% | [3] -23.1% | [4] 24.1% | [5] -8.4% | [6] 6%

Cc1cnc(Cl)[nH]1 (tested in a mixture with another compound)
inactive: [1] 2.7% | [2] 1.55% | [3] 2.15% | [4] -47.5% | [5] 14.8% | [6] -5.5%

CC(=O)OCN(C)N=Nc1ccc(C(C)=O)cc1
inactive: [1] -4.6% | [2] -11.3% | [3] -27.8% | [4] -22.7% | [5] 20.9% | [6] 5.45%

CCOC1CSc2ccccc2C(c2ccccc2)=N1 (stereo not drawn)
inactive: [1] 9.9% | [2] -1.4% | [3] 0.25% | [4] 10.6% | [5] 14.7% | [6] 6.75%

CN(C)COC(=S)SCC(=O)O
inactive: [1] 8.4% | [2] -0.85% | [3] 2.6% | [4] -26.6% | [5] -3.05% | [6] -1.9%

CCOC(=O)Oc1ccc(C(CNC(C)C)OC(=O)OCC)cc1OC(=O)OCC (stereo not drawn)
inactive: [1] 38.5% | [2] 2.8% | [3] 25.6% | [4] 9.65% | [5] 4.45% | [6] 32.9%

CCCCCCCCN(C)/N=N/c1nc[nH]c1C(N)=O
inactive: [1] 20.7% | [2] -4.7% | [3] 15.1% | [4] 17.6% | [5] 17.8% | [6] 24.4%
